# Assay results: PubChem BioAssay (NCATS)
# Inconclusive results are not listed. The source made the active and inactive calls. Calls follow the shape of the dose curve; as a rule, active = well fitted cell-killing curve with a large enough effect; inconclusive = small, poorly fitted or top-dose-only effect, or effect the other way; inactive = flat fitted curve, though single readings scatter.
# Assay: qHTS of pediatric cancer cell lines to identify multiple opportunities for drug repurposing: Confirmatory screen for Rh18 cells (AID 1347125); also: nearly all actives have a fitted effect of over 55% in size
# Conditions: Rh18 rhabdomyosarcoma cells, viability; series mostly up to 45.9 µM; activity change, negative = cytotoxic: at the top concentration
# Method in brief: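 Viability after 48 h compound treatment at 37C, 500-1,000 cells/well, read as ATP luminescence with CellTiter-Glo. Primary screens used 11-point (MIPE, 0.78 nM-46 µM) or 8-point (NPC, 0.59 nM-46 µM) final concentrations; follow-up screens used 11-point dilutions.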
# % is scaled to controls: 0 for no effect and ±100 for the full control effect; potency is read from the fitted curve at half-maximal effect.
Compound,"activity change, negative = cytotoxic",Potency
O=C(C=CC=Cc1ccc2c(c1)OCO2)N1CCCCC1,-17.2% (inactive),
COc1cccc2c1C(=O)c1c(O)c3c(c(O)c1C2=O)C[C@@](O)(C(C)=O)C[C@H]3O[C@H]1C[C@H](N)[C@H](O)[C@H](C)O1,,2.61 µM (active)
CC(C)N1[N]C(=C2C=c3cc(O)ccc3=N2)c2c(N)ncnc21,,6.57 µM (active)
Oc1cc(-c2nc(-c3ccccc3)[nH]c2-c2ccncc2)ccc1Cl,,18.5 µM (active)
Oc1ccc(-c2ccc(-c3cc(Nc4cccc(CNC5CC5)c4)n[nH]3)cc2)c(O)c1,,16.5 µM (active)
Nc1ncn([C@@H]2O[C@H](CO)[C@@H](O)[C@@H]2O)c(=O)n1,,20.8 µM (active)
COC[C@H](NC(=O)c1cnc(C)s1)C(=O)N[C@@H](COC)C(=O)N[C@@H](Cc1ccccc1)C(=O)[C@@]1(C)CO1,,0.208 µM (active)
COc1cc([C@@H]2c3cc4c(cc3[C@H](O)[C@H]3COC(=O)[C@@H]23)OCO4)cc(OC)c1OC,-7.28% (inactive),
CC(=O)NCC(=O)N1[C@H]2CC[C@H]1c1cc(Nc3ncc(C(F)(F)F)c(NC4CCC4)n3)ccc12,,2.93 µM (active)
N#CNC(=NCCCCCCOc1ccc(Cl)cc1)Nc1ccncc1,,0.0465 µM (active)
COC(=O)[C@@H]1[C@H]2C[C@@H]3c4[nH]c5ccccc5c4CCN3C[C@@H]2CC[C@@H]1O,-7.02% (inactive),
COc1ccc(S(=O)(=O)Nc2cccnc2Nc2ccc(O)cc2)cc1,-14.2% (inactive),
C=C1C(=CC=C2CCC[C@]3(C)[C@@H]([C@H](C)CCCC(C)(C)O)CC[C@@H]23)C[C@@H](O)C[C@@H]1O,-13.5% (inactive),
